Here are results for seven molecules from PubChem BioAssay (NCATS).

Assay [1] can be described thus: AP1 Signaling Pathway (AID 357).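 Also: ME-180 reporter cells stimulated with EGF at its EC50 level; % is scaled to controls: 0 for no effect and ±100 for the full control effect.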 In a few lines: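 Beta-lactamase reporter under AP-1 response element, ME-180 background. Stimulus: EC50 EGF. Compound exposure 5 h, 37 °C. Detection: CCF4, 2.5 h RT, 460/530 nm. Values: AC50 from titration.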
The target in assay [2] is Cytochrome P450 1A2 (Homo sapiens) (UniProt P05177). As to the kind of experiment: p450-cyp1a2 (AID 410; calls by dose curve; also: potency is read from the fitted curve at half-maximal effect). In a few lines:
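Read-out is luminescence from luciferin produced by CYP1A2 demethylation of Luciferin-ME (100uM, at Km). Detection reagent stopped the 60 min NADPH-dependent reaction; signals were normalized to 57 uM furafylline.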

The nature of assay [3]: NFAT Signaling Pathway (AID 444).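 Also: carbachol stimulus at about its EC50 of 1 µM final; % is scaled to controls: 0 for no effect and ±100 for the full control effect.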 As to conditions: Jurkat NFAT-bla M1, carbachol, beta-lactamase ratio, 5 h; at 17.2 µM (top of the series). In short, it runs like this: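 Jurkat cells carrying an NFAT-driven β-lactamase reporter and co-transfected muscarinic M1 receptor were treated with compound plus carbachol (1 uM final, an EC50 level) for 5 h at 37 °C. CCF4 loading followed for 1 h at RT; 460/530 nm ratio gave %activity.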

Assay [4] can be described thus: Stat Signaling Pathway (AID 446).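 Also: ME-180 cervical cancer cells given 40 pM IL-6 alongside compound; SIE-controlled beta-lactamase reporter measured as 460/530 nm FRET emission ratio; % is scaled to controls: 0 for no effect and ±100 for the full control effect.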 In a few lines:
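FRET read-out (405 nm excitation, 460/530 nm emission) of a beta-lactamase reporter under a STAT-inducible element in ME-180 cervical carcinoma cells. Cells with compound receive 40 pM IL-6 for 5 h. Values are normalised to AC90 stimulation and AC90 JAK-inhibitor controls.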

Assay [5] deals with Glucocorticoid receptor (Homo sapiens) (UniProt P04150). As to the kind of experiment: GR-GFP Redistribution (AID 450;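 active = compounds whose dose series gives a full or clear partial fitted curve of increased nuclear translocation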; also: potency is read from the fitted curve at half-maximal effect). As to conditions: U2OS GR-GFP nuclear translocation, laser cytometry, 2 h.
Assay [6] has the same target. The assay is described as follows: GR-EFC Redistribution (AID 451; calls by dose curve; also: potency is read from the fitted curve at half-maximal effect). As to conditions: CHO-K1 GR-EFC translocation, beta-gal luminescence, 2 h. In a few lines: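 CHO-K1 cells stably expressing nuclear-localized β-gal enzyme acceptor and GR fused C-terminally to the enzyme donor fragment; ligand-driven nuclear translocation restores β-gal by complementation. Compounds titrated up to 46 uM final, 2 h at 37 °C; luminescence read.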

Assay [7] has as its target 3',5'-cyclic-AMP phosphodiesterase 4B (Homo sapiens) (UniProt Q07343). As to the kind of experiment: qHTS Assay for Inhibitors of PDE-IV (AID 607; active = well fitted activation curve with a large enough effect in the main read-out, with a control signal flat, not every such curve was filed as active; also: % of control where 0% means no effect). In a few lines: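 Cell-based read-out of cAMP via a modified cyclic nucleotide-gated channel and membrane potential dye (535/590 nm) in HEK293 cells expressing PDE4 endogenously. Compounds tested up to 22.9 uM final; 100 uM RO 20-1724 reference.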
A general note: In qHTS, concentration-response curves come from the screen itself.

The nature of assay [8]: qHTS Assay for Lipid Storage Modulators (AID 1519; calls by dose curve). To be noted: Drosophila S3 cells, BODIPY lipid droplet/cell ratio, laser cytometry, cells loaded with oleic acid; for activity change, negative = inhibition: at 25.7 µM (top of the series). In short, it runs like this:
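Cells seeded at 5,000 per well were treated with compounds over a concentration series and loaded with oleic acid (400 uM, as added). Lipid droplet fluorescence (488 nm excitation, 500-530 nm channel) was read by laser-scanning cytometry and normalized to 20 uM Triacsin C.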

The target of assay [9] is Ubiquitin carboxyl-terminal hydrolase 1 (Homo sapiens) (UniProt O94782). As to the kind of experiment: Inhibitors of USP1/UAF1: Pilot qHTS (AID 504865; active = well fitted curve in the direction sought with a large enough effect; an effect the other way counts as inactive or inconclusive;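 also: rhodamine fluorescence freed from ubiquitin-rhodamine substrate followed over time; top concentration of the series differs between compounds; % is scaled to controls: 0 for no effect and ±100 for the full control effect; nearly all actives have a fitted effect of over 35% in size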). In a few lines:
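Kinetic fluorescence assay: 1nM USP1/UAF1, 15 min compound preincubation, then 150nM Ub-Rho; 480/540 nm.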

The target in assay [10] is Mitogen-activated protein kinase 10 (Mus musculus) (UniProt Q61831). The assay is described as follows: JNK3 AlphaScreen Assay (AID 530).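 Also: kinase came from lysate of stimulated human HepG2 cells; signal reports phosphorylation of biotinylated GST-cJun 1-79 at Ser73 with 10 µM ATP; % is scaled to controls: 0 for no effect and ±100 for the full control effect.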 In short, it runs like this:
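Biotinylated GST-cJun(1-79) served as substrate for JNK3 in HepG2 lysates stimulated with IL-1beta and TNF-alpha. ATP was 10 uM final, pH 7.6. Ser73 phosphorylation was quantified by AlphaScreen (680 nm excitation).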

The target in assay [11] is Cytochrome P450 3A4 (Homo sapiens) (UniProt P08684). As to the kind of experiment: qHTS Assay for Activators of Cytochrome P450 3A4 (AID 885; active = well fitted curve in the direction sought with a large enough effect; an effect the other way counts as inactive or inconclusive; also: nearly all actives have a fitted effect of over 65% in size). In short, it runs like this:
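Luminescent readout of luciferin formed from 25 uM Luciferin-PPXE (KM level) by 20 nM CYP3A4 in 200 mM KPO4, with 60 min NADPH-driven reaction at room temperature after 10 min compound exposure. Ketoconazole (57 uM) defined 100% inhibition.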

For assay [12], the target named is Luciferin 4-monooxygenase (Photinus pyralis) (UniProt P08659). The assay is described as follows: Biochemical firefly luciferase enzyme assay for NPC (AID 624030; active = well fitted curve in the direction sought with a large enough effect; an effect the other way counts as inactive or inconclusive;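 also: purified P. pyralis luciferase at 10 nM with luciferin and ATP substrate; 0% = DMSO and -100% = full luciferase inhibition by PTC124 control; nearly all actives have a fitted effect of over 70% in size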). In short, it runs like this:
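Counter-screen for direct inhibition of the luciferase enzyme by approved-drug library compounds, run at 10 nM enzyme in 50 mM Tris acetate (final). Luminescence was read within 5 min of enzyme-buffer addition and normalized to PTC124 versus DMSO (0%).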

Assay [13] can be described thus: S16 Schwann cell PMP22 intronic element firefly luciferase assay (AID 624032; active = well fitted curve in the direction sought with a large enough effect; an effect the other way counts as inactive or inconclusive;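 also: plate controls were DMSO for no effect and PTC124 positive control mean for full effect; nearly all actives have a fitted effect of over 30% in size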). In a few lines:
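Rat S16 Schwann cells stably carrying a PMP22 intronic element-driven Fluc reporter were seeded overnight, then exposed to compounds for 24 h at 37 °C. Luminescence was normalized to PTC124 (positive control) and DMSO (0% activity).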

Assay [14] is described as follows: qHTS profiling for inhibitors of Plasmodium falciparum proliferation (AID 504749; active = well fitted curve in the direction sought with a large enough effect; an effect the other way counts as inactive or inconclusive;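 also: 0% = DMSO vehicle and full inhibition = artemisinin control; nearly all actives have a fitted effect of over 60% in size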). To be noted: P. falciparum in erythrocytes, SYBR Green DNA, 72 h, at 28.7 µM (top of the series). In short, it runs like this:
(§1)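 Fluorescence of SYBR Green-bound parasite DNA, read at 485/535 nm, served as the growth measure. Infected erythrocytes were cultured with compound 72 h; artemisinin (0.29 uM) and DMSO wells defined the normalization range.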

The subject of the next assay is C2A. The assay is described as above. As to conditions: P. falciparum in erythrocytes, SYBR Green DNA, 72 h; series mostly up to 28.7 µM. In a few lines:
as §1

A further assay concerns CP185. The assay is described as above. To be noted: P. falciparum in erythrocytes, SYBR Green DNA, 72 h; series mostly up to 28.7 µM. In a few lines: as §1
Another assay has as its system FAB9. The assay is described as above. To be noted: P. falciparum in erythrocytes, SYBR Green DNA, 72 h; series mostly up to 28.7 µM. In a few lines: as §1
[15] abbreviates: measured here: cell count channel max response.
[16] abbreviates: measured here: lipid channel max response.

Molecules are shown by their SMILES. Where “and” joins values, the source holds several entries; their conditions need not be identical. Equal entries are not always repeated. Inconclusive results are not listed. Calls of active or inactive are those of the source. Unless noted, calls follow the shape of the dose curve; as a rule, active = well fitted curve in either direction with a large enough effect (not every such curve was filed as active); inconclusive = small, poorly fitted or top-dose-only effect, or another doubt; inactive = flat fitted curve, though single readings scatter.

Chain of Glucocorticoid receptor (Homo sapiens) (P04150 whole entry, looked up, the tested form may be a part): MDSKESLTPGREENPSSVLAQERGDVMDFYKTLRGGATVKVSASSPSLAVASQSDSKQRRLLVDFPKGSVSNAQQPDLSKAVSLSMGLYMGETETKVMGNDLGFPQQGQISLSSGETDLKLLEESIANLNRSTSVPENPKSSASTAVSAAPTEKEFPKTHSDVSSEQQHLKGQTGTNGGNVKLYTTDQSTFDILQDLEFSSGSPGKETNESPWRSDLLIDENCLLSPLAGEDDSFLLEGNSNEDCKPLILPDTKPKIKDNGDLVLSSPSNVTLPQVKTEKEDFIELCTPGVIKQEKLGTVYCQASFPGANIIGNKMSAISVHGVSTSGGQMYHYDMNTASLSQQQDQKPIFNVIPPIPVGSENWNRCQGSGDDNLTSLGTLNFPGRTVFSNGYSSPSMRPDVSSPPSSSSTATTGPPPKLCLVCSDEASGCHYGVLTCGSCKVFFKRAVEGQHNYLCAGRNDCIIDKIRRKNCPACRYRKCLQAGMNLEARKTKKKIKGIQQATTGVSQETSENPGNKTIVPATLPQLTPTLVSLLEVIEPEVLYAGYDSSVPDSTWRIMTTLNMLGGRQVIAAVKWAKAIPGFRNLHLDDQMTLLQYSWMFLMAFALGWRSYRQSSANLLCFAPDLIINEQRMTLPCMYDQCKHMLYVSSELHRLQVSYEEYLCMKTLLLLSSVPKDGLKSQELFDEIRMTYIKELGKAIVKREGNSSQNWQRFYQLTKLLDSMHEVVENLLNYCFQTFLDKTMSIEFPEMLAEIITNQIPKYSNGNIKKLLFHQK
Chain of Ubiquitin carboxyl-terminal hydrolase 1 (Homo sapiens) (O94782 whole entry, looked up): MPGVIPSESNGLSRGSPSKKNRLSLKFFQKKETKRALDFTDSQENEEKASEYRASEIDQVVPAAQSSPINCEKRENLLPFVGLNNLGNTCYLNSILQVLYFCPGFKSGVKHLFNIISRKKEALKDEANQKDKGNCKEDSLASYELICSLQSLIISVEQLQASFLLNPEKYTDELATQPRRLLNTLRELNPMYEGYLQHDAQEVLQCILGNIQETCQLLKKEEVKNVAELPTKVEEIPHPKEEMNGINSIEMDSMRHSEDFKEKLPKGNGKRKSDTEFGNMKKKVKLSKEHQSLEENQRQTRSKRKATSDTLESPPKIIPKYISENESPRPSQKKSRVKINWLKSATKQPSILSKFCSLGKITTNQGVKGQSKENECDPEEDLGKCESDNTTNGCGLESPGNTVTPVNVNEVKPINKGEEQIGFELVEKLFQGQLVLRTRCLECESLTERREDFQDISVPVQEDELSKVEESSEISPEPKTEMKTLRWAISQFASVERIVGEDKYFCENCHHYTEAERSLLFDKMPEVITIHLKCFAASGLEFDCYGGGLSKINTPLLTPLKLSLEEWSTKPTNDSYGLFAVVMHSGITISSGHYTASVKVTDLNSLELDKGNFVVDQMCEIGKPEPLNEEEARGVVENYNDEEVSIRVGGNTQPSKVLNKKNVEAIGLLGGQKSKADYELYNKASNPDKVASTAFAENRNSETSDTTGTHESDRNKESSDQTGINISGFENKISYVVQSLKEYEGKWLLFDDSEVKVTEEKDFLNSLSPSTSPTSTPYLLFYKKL
Chain of Cytochrome P450 1A2 (Homo sapiens) (P05177 whole entry, looked up): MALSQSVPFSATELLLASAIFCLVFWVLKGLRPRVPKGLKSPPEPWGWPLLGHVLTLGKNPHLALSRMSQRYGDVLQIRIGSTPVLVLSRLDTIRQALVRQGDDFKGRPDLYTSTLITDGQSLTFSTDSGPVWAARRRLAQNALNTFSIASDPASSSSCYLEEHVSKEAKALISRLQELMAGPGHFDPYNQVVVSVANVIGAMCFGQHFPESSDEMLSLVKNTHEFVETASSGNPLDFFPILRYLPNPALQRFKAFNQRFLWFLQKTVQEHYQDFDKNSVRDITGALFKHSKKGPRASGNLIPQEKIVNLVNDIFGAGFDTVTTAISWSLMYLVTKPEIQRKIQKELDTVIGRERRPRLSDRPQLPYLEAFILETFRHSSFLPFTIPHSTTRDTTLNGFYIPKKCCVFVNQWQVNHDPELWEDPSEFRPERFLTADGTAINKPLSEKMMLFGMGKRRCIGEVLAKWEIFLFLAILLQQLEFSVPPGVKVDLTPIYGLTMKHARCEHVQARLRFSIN
Chain of 3',5'-cyclic-AMP phosphodiesterase 4B (Homo sapiens) (Q07343 whole entry, looked up): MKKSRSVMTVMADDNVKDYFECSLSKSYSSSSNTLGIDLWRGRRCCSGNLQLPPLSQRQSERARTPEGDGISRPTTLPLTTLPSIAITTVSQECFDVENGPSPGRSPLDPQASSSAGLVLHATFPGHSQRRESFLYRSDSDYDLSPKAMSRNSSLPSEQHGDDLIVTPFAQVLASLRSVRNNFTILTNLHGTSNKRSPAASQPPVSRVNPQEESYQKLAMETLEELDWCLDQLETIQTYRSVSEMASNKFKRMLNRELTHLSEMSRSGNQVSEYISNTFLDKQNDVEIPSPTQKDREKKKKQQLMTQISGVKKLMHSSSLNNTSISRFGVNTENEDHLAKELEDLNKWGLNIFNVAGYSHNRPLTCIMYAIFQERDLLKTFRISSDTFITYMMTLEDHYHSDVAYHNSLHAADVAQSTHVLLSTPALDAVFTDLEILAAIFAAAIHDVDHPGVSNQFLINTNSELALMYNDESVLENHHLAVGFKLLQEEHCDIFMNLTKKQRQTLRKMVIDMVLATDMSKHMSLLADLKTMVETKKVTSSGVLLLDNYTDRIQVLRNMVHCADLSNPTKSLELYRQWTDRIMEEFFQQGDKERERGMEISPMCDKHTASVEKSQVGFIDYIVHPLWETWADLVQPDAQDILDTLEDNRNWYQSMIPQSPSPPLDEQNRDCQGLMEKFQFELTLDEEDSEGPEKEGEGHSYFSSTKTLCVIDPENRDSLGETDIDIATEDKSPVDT
Chain of Cytochrome P450 3A4 (Homo sapiens) (P08684 whole entry, looked up): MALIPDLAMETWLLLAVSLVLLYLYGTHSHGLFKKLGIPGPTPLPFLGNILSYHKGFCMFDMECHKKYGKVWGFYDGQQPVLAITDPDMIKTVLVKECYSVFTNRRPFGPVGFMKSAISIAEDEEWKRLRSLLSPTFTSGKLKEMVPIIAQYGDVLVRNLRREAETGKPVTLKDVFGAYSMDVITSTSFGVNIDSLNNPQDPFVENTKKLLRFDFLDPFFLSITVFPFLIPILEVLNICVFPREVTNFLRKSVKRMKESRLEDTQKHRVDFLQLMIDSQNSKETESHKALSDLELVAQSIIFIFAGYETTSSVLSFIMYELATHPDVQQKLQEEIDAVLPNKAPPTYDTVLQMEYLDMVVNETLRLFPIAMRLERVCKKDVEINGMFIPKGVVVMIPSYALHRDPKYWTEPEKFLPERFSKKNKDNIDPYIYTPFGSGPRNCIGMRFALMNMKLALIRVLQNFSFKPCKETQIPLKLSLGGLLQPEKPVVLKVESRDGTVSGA
Chain of Luciferin 4-monooxygenase (Photinus pyralis) (P08659 whole entry, looked up): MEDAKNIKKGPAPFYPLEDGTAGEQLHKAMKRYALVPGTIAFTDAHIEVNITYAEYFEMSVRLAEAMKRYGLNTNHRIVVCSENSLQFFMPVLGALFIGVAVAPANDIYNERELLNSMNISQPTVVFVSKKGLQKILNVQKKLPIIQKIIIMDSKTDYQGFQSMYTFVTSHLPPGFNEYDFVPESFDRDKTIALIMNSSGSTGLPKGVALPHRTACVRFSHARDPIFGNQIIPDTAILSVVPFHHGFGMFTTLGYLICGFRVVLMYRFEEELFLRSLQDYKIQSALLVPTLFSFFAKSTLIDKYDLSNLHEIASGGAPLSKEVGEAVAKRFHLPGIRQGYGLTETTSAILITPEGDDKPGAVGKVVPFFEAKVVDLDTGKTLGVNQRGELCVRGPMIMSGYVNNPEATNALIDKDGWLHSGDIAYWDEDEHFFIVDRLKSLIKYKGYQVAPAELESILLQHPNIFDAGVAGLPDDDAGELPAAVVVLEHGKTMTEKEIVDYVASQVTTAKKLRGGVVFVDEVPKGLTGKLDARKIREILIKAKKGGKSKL

Take `CC(C)[C@@]1(NC(=O)[C@@H]2C[C@H]3c4cccc5[nH]cc(c45)C[C@@H]3N(C)C2)O[C@]2(O)[C@H]3CCCN3C(=O)CN2C1=O`: the outcome in assay [1] and in assay [4] was inactive. In addition, the Potency entry in assay [2], in [7] and in assay [9] was “inactive” each time. Also, the activity change, negative = inhibition in [3] was -1.94% (inactive); in assay [8], 1.9% (inactive). Further, the Potency in assay [5] and in assay [6] was > 20.6 µM (inactive) each time. Also, the max response in assay [8] (setting [15]) stood at 8.08%; in [8] (setting [16]), 10.3%.

With `CCN1C[C@]2(C)CC[C@H](O)[C@@]34[C@@H]5CC6[C@@H](OC)C[C@@](O)([C@@H]5[C@@H]6O)[C@H](C[C@@H]23)[C@H]14`, the result in assay [1], in [4] and in assay [10] was inactive. In addition, the Potency entry in assay [2] and in assay [7] was “inactive” throughout. Besides, the activity change, negative = inhibition in assay [3] was -2.56% (inactive); in [8], -2.73% (inactive). The Potency in assay [5] and in [6] was > 20.6 µM (inactive) throughout. The max response is -6.13% in assay [8] (setting [15]) and -11.4% in assay [8] (setting [16]).

In the case of `CCN1C[C@@]2(COC)CC[C@H](O)[C@@]34[C@@H]2C[C@@H]([C@@H]13)[C@]1(O)C[C@@H](OC)C2C[C@H]4[C@H]1[C@H]2OC(C)=O`, the outcome in assay [1], in [4] and in assay [10] was inactive. Besides, the Potency result in assay [2], in assay [7] and in assay [9] was “inactive” each time. The activity change, negative = inhibition in assay [3] is -14.2% (inactive); in assay [8] it was 2.15% (inactive). The Potency in assay [5] and in assay [6] was > 20.6 µM (inactive) in each case. The max response in assay [8] (setting [15]) is -6.46%; in assay [8] (setting [16]), -5.05%.

For the molecule `CCN(CC)C(=O)N[C@@H]1C[C@H]2c3cccc4[nH]cc(c34)C[C@@H]2N(C)C1`, the call in [1] and in assay [4] was inactive. In addition, the Potency entry in assay [2], in assay [7], in [11] and in assay [9] was “inactive” throughout. Moreover, the activity change, negative = inhibition is 3.13% (inactive) and -9.31% (inactive) in assay [3]; 2.1% (inactive) and 1.29% (inactive) in assay [8]. Moreover, the max response in assay [8] (setting [15]) is -3.13% and -3.55%; in assay [8] (setting [16]) it was -0.685% and -2.23%.

Consider `C=C[C@H]1CN2CC[C@@H]1C[C@H]2[C@@H](O)c1ccnc2ccccc12`, for which the call in assay [1], in [4] and in [10] was inactive. For the same molecule, the Potency result in assay [2], in assay [7] and in assay [9] was “inactive” in each case. The activity change, negative = inhibition was -25.9% (inactive) in [3]; -1.72% (inactive) and -4.09% (inactive) in [8]. In addition, the Potency in assay [5] and in assay [6] was > 20.6 µM (inactive) each time. Further, the max response in [8] (setting [15]) was 9.79% and -10.1%; in assay [8] (setting [16]) it was 6.74% and -12.1%.

As to `CCN1C[C@@]2(COC)[C@H]3[C@@H](OC)[C@H]4C1[C@@]3([C@H](OC)C[C@@H]2O)[C@H]1C[C@@]2(O)[C@@H](OC(=O)c3ccccc3)[C@@H]1[C@@]4(OC(C)=O)[C@H](O)[C@@H]2OC`, the outcome in [1], in assay [4] and in assay [10] was inactive. Also, the Potency result in assay [2] and in [7] was “inactive” in each case. Further, the values for the activity change, negative = inhibition in [3] and in [8] were -22.7% (inactive) and -1.64% (inactive), respectively. Also, the max response was -0.297% in assay [8] (setting [15]) and -0.649% in [8] (setting [16]).

On to `N[C@H]1C[C@H]1c1ccccc1`, for which the result in assay [1], in assay [4] and in assay [10] was inactive. Also, the Potency in assay [2] was 5.01 µM (active). In addition, the activity change, negative = inhibition in assay [3] was -3.83% (inactive); in [8] it was -0.294% (inactive). Besides, the Potency entry (in assay [7]; in [9]; in assay [12]; in assay [13]; in the assay on C2A; in the assay with CP185) was “inactive” throughout. Moreover, the Potency result with FAB9 is “inactive”. The max response in assay [8] (setting [15]) is 5.35%; in [8] (setting [16]), 3.84%. Also, the activity, negative = inhibition in assay [14] (parasite line A) is 10.1% (inactive); in assay [14] (parasite line B), 3.27% (inactive).
